Measured values: the supplement of paper PMC10849652
About 7,900 targets were measured; listed, in parts, are those with a hit and a random draw of the rest. About 0.6% of all pairs of compound and target were hits.

These targets were tested with O=C(CCCCCCC(=O)Nc1ccccc1)NO [vorinostat] (assay: log2 fold change, soluble protein after heating vs DMSO (PISA); higher = thermal stabilisation; K562 cells, 10 uM, 30 min; active = over 0.2 and 3.5 SD of the protein, either way, in both replicates (recomputed)).
Outline: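 Soluble protein was quantified by TMTpro 16plex LC-MS/MS after channel sums were equalised. It was obtained as the supernatant after 21,000xg for 90 min from pooled aliquots of K562 cells (2×10^6 cells/mL, 10 μM compound, 30 min) heated for 3 min across 48°C-58°C and extracted in PBS with 0.5% NP-40 at 4°C. Thermal stability values are relative to control samples and come from duplicates. They are given as log2 fold changes.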

Sequence of UniProt Q9NQR1 (Q9NQR1 whole entry, looked up): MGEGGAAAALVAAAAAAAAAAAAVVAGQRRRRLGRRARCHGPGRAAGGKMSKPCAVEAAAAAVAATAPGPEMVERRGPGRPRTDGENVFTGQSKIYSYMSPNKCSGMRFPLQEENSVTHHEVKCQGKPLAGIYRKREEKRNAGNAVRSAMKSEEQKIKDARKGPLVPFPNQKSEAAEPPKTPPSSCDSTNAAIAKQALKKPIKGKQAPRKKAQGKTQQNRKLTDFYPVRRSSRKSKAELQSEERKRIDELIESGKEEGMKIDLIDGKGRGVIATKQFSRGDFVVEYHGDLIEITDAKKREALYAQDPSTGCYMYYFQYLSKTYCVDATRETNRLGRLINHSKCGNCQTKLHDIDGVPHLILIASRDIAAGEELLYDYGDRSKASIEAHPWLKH
Sequence of UniProt Q8NHS3 (Q8NHS3 whole entry, looked up): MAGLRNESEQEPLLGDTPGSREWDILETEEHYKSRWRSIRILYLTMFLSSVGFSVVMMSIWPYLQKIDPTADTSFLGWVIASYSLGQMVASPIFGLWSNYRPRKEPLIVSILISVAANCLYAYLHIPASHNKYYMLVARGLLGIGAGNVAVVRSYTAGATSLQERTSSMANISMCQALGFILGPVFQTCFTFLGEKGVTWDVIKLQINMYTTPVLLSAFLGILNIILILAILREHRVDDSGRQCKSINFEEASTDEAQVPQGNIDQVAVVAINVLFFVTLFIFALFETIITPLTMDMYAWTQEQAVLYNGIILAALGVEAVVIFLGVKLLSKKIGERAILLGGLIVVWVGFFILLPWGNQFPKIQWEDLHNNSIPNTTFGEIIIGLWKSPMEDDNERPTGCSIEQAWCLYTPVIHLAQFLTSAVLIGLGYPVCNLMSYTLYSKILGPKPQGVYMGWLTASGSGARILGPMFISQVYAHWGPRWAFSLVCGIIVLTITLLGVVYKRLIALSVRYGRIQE
Sequence of UniProt O15243 (O15243 whole entry, looked up): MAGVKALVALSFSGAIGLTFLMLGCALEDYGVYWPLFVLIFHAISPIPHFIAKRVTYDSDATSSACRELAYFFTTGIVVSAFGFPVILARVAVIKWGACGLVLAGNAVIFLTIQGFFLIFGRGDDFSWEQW
Sequence of UniProt Q13164 (Q13164 whole entry, looked up): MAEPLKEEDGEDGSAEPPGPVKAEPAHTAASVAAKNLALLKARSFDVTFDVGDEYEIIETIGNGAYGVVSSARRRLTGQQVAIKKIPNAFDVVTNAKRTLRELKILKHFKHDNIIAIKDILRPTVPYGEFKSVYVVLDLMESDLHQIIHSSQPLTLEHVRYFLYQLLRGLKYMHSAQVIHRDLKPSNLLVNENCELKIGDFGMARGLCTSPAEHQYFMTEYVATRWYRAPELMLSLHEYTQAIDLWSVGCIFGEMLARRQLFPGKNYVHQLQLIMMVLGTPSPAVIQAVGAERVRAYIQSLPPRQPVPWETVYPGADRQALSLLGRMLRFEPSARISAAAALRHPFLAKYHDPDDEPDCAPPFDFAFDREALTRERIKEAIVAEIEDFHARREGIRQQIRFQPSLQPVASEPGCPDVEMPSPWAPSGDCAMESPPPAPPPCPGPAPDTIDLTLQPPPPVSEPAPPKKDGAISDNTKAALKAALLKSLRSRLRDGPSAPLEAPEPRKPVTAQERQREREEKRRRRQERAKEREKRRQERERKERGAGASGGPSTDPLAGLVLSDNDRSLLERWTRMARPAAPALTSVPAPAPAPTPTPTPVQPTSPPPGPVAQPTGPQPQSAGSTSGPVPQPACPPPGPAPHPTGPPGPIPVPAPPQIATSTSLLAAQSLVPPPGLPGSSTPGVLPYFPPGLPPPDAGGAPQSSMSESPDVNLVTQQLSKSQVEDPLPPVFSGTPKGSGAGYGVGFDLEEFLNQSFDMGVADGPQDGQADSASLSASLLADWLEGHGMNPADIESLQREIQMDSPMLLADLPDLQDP
Sequence of UniProt Q7L590 (Q7L590 whole entry, looked up): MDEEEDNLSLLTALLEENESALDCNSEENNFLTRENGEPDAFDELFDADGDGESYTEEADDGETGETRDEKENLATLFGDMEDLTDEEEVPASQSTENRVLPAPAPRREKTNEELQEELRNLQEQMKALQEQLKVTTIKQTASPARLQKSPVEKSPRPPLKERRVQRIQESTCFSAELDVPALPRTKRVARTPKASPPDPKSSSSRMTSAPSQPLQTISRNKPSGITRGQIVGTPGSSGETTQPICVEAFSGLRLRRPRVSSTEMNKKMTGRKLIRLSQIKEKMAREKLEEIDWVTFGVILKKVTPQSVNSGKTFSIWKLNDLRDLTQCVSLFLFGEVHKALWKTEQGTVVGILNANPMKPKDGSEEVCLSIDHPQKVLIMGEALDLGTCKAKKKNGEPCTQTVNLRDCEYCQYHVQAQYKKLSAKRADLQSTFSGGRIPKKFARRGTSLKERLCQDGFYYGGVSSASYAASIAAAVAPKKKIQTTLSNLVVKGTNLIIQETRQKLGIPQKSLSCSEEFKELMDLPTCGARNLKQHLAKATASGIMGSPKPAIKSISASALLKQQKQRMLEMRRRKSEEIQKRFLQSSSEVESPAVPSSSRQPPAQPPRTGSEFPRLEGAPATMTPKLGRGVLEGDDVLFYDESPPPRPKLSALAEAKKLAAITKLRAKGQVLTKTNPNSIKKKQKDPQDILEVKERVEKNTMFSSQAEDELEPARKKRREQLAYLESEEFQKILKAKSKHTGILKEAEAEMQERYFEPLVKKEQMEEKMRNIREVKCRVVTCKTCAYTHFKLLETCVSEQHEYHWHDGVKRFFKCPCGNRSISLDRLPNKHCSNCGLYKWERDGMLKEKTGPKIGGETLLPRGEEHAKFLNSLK
Sequence of UniProt Q2M2Z5 (Q2M2Z5 whole entry, looked up): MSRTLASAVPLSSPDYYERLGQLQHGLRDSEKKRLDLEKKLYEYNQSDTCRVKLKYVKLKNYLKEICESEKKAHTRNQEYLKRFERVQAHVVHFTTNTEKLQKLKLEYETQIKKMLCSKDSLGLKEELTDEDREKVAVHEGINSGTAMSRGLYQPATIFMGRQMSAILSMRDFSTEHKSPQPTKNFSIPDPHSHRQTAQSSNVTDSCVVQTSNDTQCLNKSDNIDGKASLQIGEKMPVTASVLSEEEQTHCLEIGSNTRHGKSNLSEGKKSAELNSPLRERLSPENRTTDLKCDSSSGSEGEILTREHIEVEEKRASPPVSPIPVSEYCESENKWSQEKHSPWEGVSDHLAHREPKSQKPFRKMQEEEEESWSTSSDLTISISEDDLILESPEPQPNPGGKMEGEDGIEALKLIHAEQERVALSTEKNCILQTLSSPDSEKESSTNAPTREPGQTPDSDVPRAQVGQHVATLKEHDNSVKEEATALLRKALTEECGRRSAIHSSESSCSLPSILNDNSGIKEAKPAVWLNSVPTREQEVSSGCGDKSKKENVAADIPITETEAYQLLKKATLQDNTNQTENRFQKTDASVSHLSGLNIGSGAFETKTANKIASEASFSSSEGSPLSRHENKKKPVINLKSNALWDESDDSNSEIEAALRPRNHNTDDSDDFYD
Sequence of UniProt A4D2B0 (A4D2B0 whole entry, looked up): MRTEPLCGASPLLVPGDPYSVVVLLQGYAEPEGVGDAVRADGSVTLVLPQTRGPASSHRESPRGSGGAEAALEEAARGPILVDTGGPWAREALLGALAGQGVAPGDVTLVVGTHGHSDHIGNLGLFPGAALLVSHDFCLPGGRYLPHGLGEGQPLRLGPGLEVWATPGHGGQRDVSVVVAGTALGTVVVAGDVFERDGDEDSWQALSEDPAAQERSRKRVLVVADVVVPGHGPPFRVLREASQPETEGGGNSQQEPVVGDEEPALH
Sequence of UniProt Q15759 (Q15759 whole entry, looked up): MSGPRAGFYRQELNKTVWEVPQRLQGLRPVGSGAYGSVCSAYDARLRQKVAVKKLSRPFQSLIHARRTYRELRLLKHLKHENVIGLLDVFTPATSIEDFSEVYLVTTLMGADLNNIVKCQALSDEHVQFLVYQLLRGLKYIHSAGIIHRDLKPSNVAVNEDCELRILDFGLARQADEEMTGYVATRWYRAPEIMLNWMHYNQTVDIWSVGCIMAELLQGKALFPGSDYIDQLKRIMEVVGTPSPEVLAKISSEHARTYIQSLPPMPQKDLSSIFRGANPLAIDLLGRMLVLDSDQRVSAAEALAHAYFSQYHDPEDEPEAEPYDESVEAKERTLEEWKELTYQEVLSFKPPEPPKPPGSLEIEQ
Sequence of UniProt O95279 (O95279 whole entry, looked up): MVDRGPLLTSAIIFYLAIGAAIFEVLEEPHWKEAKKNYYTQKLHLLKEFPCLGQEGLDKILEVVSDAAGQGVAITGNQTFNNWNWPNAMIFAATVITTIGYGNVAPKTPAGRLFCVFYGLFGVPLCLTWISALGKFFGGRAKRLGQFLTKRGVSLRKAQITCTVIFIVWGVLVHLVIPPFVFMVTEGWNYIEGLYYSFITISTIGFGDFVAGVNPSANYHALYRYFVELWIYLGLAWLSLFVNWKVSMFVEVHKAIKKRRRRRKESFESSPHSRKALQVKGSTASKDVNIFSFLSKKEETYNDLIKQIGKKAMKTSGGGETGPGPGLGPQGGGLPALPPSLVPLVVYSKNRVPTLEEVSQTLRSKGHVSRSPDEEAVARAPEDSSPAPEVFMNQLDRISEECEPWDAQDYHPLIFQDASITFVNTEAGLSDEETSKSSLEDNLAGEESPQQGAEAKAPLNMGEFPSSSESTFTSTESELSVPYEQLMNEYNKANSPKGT
Sequence of UniProt P13473 (P13473 whole entry, looked up): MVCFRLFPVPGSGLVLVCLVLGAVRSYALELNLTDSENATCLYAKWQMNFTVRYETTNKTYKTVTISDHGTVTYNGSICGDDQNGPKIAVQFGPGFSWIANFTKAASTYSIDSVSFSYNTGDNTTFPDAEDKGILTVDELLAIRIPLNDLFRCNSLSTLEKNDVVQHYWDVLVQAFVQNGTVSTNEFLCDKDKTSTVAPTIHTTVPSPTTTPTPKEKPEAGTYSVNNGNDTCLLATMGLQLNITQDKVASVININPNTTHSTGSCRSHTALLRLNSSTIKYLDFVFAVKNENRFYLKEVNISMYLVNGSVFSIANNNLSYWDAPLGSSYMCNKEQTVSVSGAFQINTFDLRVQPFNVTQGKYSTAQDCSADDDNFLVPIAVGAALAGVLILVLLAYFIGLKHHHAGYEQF

log2 fold change, inactive:
MFSD12 isoform 3 (UniProt Q6NUT3) 0.11
MFSD8 (UniProt Q8NHS3) -0.008
LRRFIP1 isoform 4 (UniProt Q32MZ4) -0.062
MAPK11 (UniProt Q15759) 0.033
LEPROT (UniProt O15243) -0.142
LAMP2 isoform 2 (UniProt P13473) -0.113
MCM10 (UniProt Q7L590) 0.021
KIZ (UniProt Q2M2Z5) 0.137
MGRN1 isoform 2 (UniProt O60291) -0.024
LAPTM4B (UniProt Q86VI4) -0.064
KXD1 (UniProt Q9BQD3) -0.046
MAPK7 (UniProt Q13164) -0.069
KMT5A (UniProt Q9NQR1) 0.096
MAGEA8 (UniProt P43361) -0.063
JAK3 (UniProt P52333) -0.048
KCNK5 (UniProt O95279) -0.102
MBLAC1 (UniProt A4D2B0) -0.021
IKZF1 (UniProt R9R4D9) -0.181
MCOLN3 (UniProt Q8TDD5) 0
